Records with an inconclusive call do not appear. Entries that show only a call come without a potency. Calls of active or inactive are those of the source. Calls follow the shape of the dose curve; as a rule, active = well fitted inhibition curve with a large enough effect; inconclusive = small, poorly fitted or top-dose-only effect; inactive = flat fitted curve, though single readings scatter.
target: Glutathione peroxidase 1 (Homo sapiens) (UniProt P07203); assay: Primary qHTS Assay for Inhibitors of Recombinant Selenoprotein Glutathione Peroxidase 1 (GPX1) (AID 1845191); conditions: recombinant GPX1, GR-coupled NADPH fluorescence, 15 min; series mostly up to 27.7 µM
Sequence (P07203 whole entry, looked up): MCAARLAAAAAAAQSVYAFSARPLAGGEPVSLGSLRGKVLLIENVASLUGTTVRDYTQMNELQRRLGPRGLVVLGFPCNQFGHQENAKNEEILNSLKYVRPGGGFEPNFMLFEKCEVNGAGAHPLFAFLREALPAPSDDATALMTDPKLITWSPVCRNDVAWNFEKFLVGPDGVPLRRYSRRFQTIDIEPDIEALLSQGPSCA
Summary of the method: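 GR-coupled assay: compounds preincubated 30 min at room temperature with GPX1, then reaction started with CHP; final 10 nM GPX1, 1 mM GSH, 0.5 mM CHP, 0.5 mM NADPH, 100 nM GR, 0.01% BSA, pH 7.5 Tris buffer. NADPH fluorescence (340/450 nm) read at 0 and 15 min.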
Also: nearly all actives have a fitted effect of over 65% in size.

| SMILES | Potency |
| --- | --- |
| C=C1C(O)C(O)C2(CC3C(C)=CCC4C(C)(C(=O)O)CCCC34C)OC2C1O (configuration not stated) | inactive |
| CCC(C)C(=O)OC[C@H]1O[C@H](O[C@H]2O[C@H](CO)[C@@H](O)[C@H](O)[C@H]2O)[C@H](O)[C@@H](O)[C@@H]1O (some centres not stated) | inactive |
| C=CCC1=C[C@]2(OC)[C@H](C)[C@@H](c3ccc(OC)c(OC)c3)O[C@]2(OC)CC1=O | inactive |

target: Phospholipid hydroperoxide glutathione peroxidase GPX4 (Homo sapiens) (UniProt P36969); assay: Primary qHTS Assay for Inhibitors of Recombinant Selenoprotein Glutathione Peroxidase 4 (GPX4) (AID 1845192); conditions: recombinant GPX4, GR-coupled NADPH fluorescence, 15 min; series mostly up to 27.8 µM
Sequence (P36969 whole entry, looked up): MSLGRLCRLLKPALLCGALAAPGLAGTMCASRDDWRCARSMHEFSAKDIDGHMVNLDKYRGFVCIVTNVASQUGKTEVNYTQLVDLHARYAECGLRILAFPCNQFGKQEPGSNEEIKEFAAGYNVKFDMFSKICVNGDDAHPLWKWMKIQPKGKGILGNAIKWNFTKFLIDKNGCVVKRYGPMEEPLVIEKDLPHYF
Summary of the method: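 GR-coupled assay: recombinant GPX4 preincubated 30 min with compound at room temperature; final 200 nM GPX4, 1 mM GSH, 0.5 mM cumene hydroperoxide, 0.5 mM NADPH, 100 nM GR, 0.01% BSA, pH 7.5 Tris. NADPH fluorescence (340/450 nm) read at 0 and 15 min.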

| SMILES | Potency |
| --- | --- |
| COCCN1CCC(C(=O)NO)(S(=O)(=O)c2ccc(Oc3ccc(OC(F)(F)F)cc3)cc2)CC1 | inactive |
| Cc1onc(-c2c(Cl)cccc2Cl)c1CC(=O)NCc1ccc(OCC(F)(F)F)nc1 | inactive |
| CC1(C)CC[C@]2(C(=O)O[C@@H]3O[C@H](CO)[C@@H](O)[C@H](O)[C@H]3O)CC[C@]3(C)C(=CCC4[C@@]5(C)CC[C@H](O[C@@H]6O[C@H](C(=O)O)[C@@H](O[C@@H]7O[C@H](CO)[C@@H](O)[C@H](O)[C@H]7O)[C@H](O)[C@H]6O)C(C)(C)C5CC[C@]43C)C2C1 (some centres not stated) | inactive |
| CN[C@H](CNC(=O)N1CCC[C@@H]([C@@H](OCCNC(=O)OC)c2cccc(Cl)c2)C1)C[C@H]1CCCOC1 | inactive |
| COC(=O)C1=CO[C@@H](O[C@@H]2O[C@H](CO[C@@H]3O[C@H](CO)[C@@H](O)[C@H](O)[C@H]3O)[C@@H](O)[C@H](O)[C@H]2O)[C@@H]2C(CO)=CC[C@H]12 | inactive |
| CC(C)Oc1ccc(-c2nc(-c3cccc4c3CCC4NCCC(=O)O)no2)cc1C#N (configuration not stated) | inactive |
| C/C=C1/[C@H](O[C@@H]2O[C@H](CO)[C@@H](O)[C@H](O)[C@H]2O)OC=C(C(=O)OC)[C@H]1CC(=O)OCCc1ccc(O)c(O)c1 | inactive |
| COc1c2cc(c(O)c1OC)CCCCC(O)CCc1ccc(O)c-2c1 (configuration not stated) | inactive |
| COC(=O)C1=CO[C@@H](O[C@@H]2O[C@H](CO)[C@@H](O)[C@H](O)[C@H]2O)[C@@H]2[C@@H](C)[C@@H](O)C(O)[C@H]12 (some centres not stated) | inactive |
| CC1(C)CC[C@]2(C(=O)O[C@@H]3O[C@H](CO)[C@@H](O)[C@H](O)[C@H]3O)CC[C@]3(C)C(=CCC4[C@@]5(C)CC[C@H](O[C@@H]6O[C@H](C(=O)O)[C@@H](O)[C@H](O)[C@H]6OC6OC(CO)C(O)C(O)C6O)C(C)(C)C5CC[C@]43C)[C@@H]2C1 (some centres not stated) | inactive |
| COC(=O)C1=COC(O[C@@H]2O[C@H](COC(=O)/C=C/c3ccc(O)cc3)[C@@H](O)[C@H](O)[C@H]2O)C2C(CO)=CCC12 (some centres not stated) | inactive |
| NC(Cc1c[nH]c2ccc(O)cc12)C(=O)O (configuration not stated) | inactive |
| COc1cccc2c1c(O)c(C(=O)N(C)c1ccc(C(F)(F)F)cc1)c(=O)n2C | inactive |
| CCC1OC(=O)C(C)CC(C)C(=O)/C(C)=C/C(C)C(=O)/C=C/C1(C)O (configuration not stated) | inactive |
| CC1(C)OC(=O)C=C[C@@]2(C)C1CC(=O)[C@]1(C)C2CC[C@@]2(C)[C@H](c3ccoc3)OC(=O)[C@H]3O[C@]321 (some centres not stated) | inactive |
| CC[C@H](NC(=O)c1c(O)c(-c2ccccc2)nc2ccccc12)c1ccccc1 | inactive |
| C[C@@H]1O[C@@H](O[C@@H]2[C@@H](O)[C@H](O[C@@H]3[C@@H](O)[C@@H](O)[C@H](O[C@H]4[C@H](OC(=O)[C@]56CCC(C)(C)C[C@H]5C5=CCC7[C@@]8(C)C[C@H](O)[C@H](O[C@@H]9O[C@H](C(=O)O)[C@@H](O)[C@H](O)[C@H]9O)[C@@](C)(CO)C8[C@H](O)C[C@@]7(C)[C@]5(C)C[C@H]6O)O[C@@H](CO)[C@@H]4O)O[C@H]3C)OC[C@H]2O)[C@H](O)[C@H](O)[C@H]1O (some centres not stated) | inactive |
| Cc1ccc(-c2c(-c3nn(C)c4ncnc(N5CC[C@H](N6CCCCC6)C5)c34)cnn2C)cc1 | inactive |
| CC1(C)CC[C@]2(C(=O)O)CC[C@]3(C)C(=CCC4[C@@]5(C)C[C@@H](O)[C@H](O)[C@@](C)(CO)C5[C@H](O)C[C@]43C)[C@@H]2C1 (some centres not stated) | inactive |
| COc1cccc(OC)c1-c1nc(C(=O)N[C@@H](CC(C)C)C(=O)O)cn1-c1ccnc2cc(Cl)ccc12 | inactive |

| SMILES | Potency |
| --- | --- |
| CC12CC(c3ccoc3)OC(=O)C1CCC1(C)C2CCC(O)C1(C)O (configuration not stated) | inactive |
| C[C@@H]1CC[C@]2(C(=O)O[C@@H]3O[C@H](CO[C@@H]4O[C@H](CO)[C@@H](O)[C@H](O)[C@H]4O)[C@@H](O)[C@H](O)[C@H]3O)CC[C@]3(C)C(=CCC4[C@@]5(C)CC[C@H](O)[C@](C)(C(=O)O)C5CC[C@]43C)[C@@H]2[C@]1(C)O (some centres not stated) | inactive |
| COc1cc(/C=C/C(=O)O[C@H]2[C@H](O)[C@@H](CO)O[C@@]2(CO)O[C@H]2O[C@H](CO)[C@@H](O)[C@H](O)[C@H]2O)cc(OC)c1O | inactive |
| CC12CC34CC(O)C5C(CO)(CO)CC(=O)CC5(C)C3CC1C2C4 (configuration not stated) | inactive |
| CC(=O)OCC1OC(O[C@H]2CC[C@@]3(C)C(CC[C@]4(C)C3CC=C3[C@@H]5CC(C)(C)CC[C@]5(C(=O)O)CC[C@]34C)[C@]2(C)CO)C(O)C(O)C1OC1OC(C)C(O)C(OC2OCC(O)C(O)C2O)C1O (some centres not stated) | inactive |
| COc1cccc(Cn2ncc3c4sc(S(C)=O)cc4n(C)c3c2=O)c1 (configuration not stated) | inactive |
| CCCNCCOc1ccc(NC(=O)c2c[nH]c3c2C(=O)CCC3)cc1F | inactive |
| C/C=C(/C)C(=O)OC1C2OC2C2(CO2)C2C3OC(=O)C(C)C3CCC12C (configuration not stated) | inactive |
| CC(=O)OC1CCC2(C)C(CCC3(C)C2CC=C2C4CC(C)(C)CCC4(C)CCC23C)C1(C)C(=O)O (configuration not stated) | inactive |
| COc1cnc(-c2ccc(Cn3c(CC(C)(C)C(=O)O)c(SC(C)(C)C)c4cc(OC[C@@H]5Cc6ccccc6N5C(C)=O)ccc43)cc2)nc1 | inactive |
| C=C(C)[C@@H]1CC[C@]2(C(=O)O)CC[C@]3(C)[C@H](CCC4[C@@]5(C)CCC(=O)C(C)(C)C5C(O)C[C@]43C)C12 (some centres not stated) | inactive |
| CC1=C2C[C@H]3OC(=O)[C@H](O)[C@@]4(O)[C@@H](C)[C@@H](O)[C@H](O)C([C@@]2(C)[C@H](O)[C@@H](O)C1)[C@@]34C (some centres not stated) | inactive |
| C=CC(C)(O)CC/C=C(\C)C(=O)O[C@@H]1[C@@H](O)[C@H](OC(C)(C=C)CC/C=C(\C)C(=O)O)O[C@H](CO)[C@H]1OC(=O)/C(C)=C/CCC(C)(O)C=C (some centres not stated) | inactive |
| NC[C@H]1CCC[C@@H](CNC(=O)[C@@H](Cc2c[nH]c3ccccc23)NC(=O)N2CCC3(C=Cc4ccccc43)CC2)C1 | inactive |
| CCC(C)/C=C(C)/C=C/C1=CC2=C(Cl)C(=O)C(C)(OC(C)=O)C(=O)C2=CN1C(CC(=O)O)C(=O)O (configuration not stated) | inactive |
| CC1=CCC[C@@H]2[C@](CCc3ccoc3)(C(=O)O)[C@H](C)CC[C@@]12C | inactive |
| C=C1C(O)C(O)C2(CC3C(C)=CCC4C(C)(C(=O)O)CCCC34C)OC2C1O (configuration not stated) | inactive |
| CCC(C)C(=O)OC[C@H]1O[C@H](O[C@H]2O[C@H](CO)[C@@H](O)[C@H](O)[C@H]2O)[C@H](O)[C@@H](O)[C@@H]1O (some centres not stated) | inactive |
| C=CCC1=C[C@]2(OC)[C@H](C)[C@@H](c3ccc(OC)c(OC)c3)O[C@]2(OC)CC1=O | inactive |

Source: PubChem BioAssay (NCATS)
